Assay results: the supplement of paper PMC11732987, “Enantioselective OTUD7B fragment discovery through chemoproteomics screening and high-throughput optimisation” (Communications Chemistry, 2025)

Legend:
Test in all cases: log2 ratio of Biotin-Ahx-Ub-VS probe labelling (fragment/DMSO); higher = less target engagement (more negative = stronger competition), active = hit call of the paper (q ≤ 0.05, log2 ratio ≤ -1)
Conditions in all cases: compound concentration: 200 uM; treatment time: 3 h
USP34 = USP34 (UniProt Q70CQ2)
Procedure, shortened: (§1)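 Labelling with Biotin-Ahx-Ub-VS (0.5 µM final, 1 h) followed a 3 h triplicate treatment of HEK293T lysate (495 µg per sample, Tris/CHAPS/IGEPAL buffer with protease inhibitors) with fragment at 200 µM or vehicle. Labelled DUBs were NeutrAvidin-enriched, digested with LysC and trypsin, and run by diaPASEF LC-MS/MS. The values, average log2 fragment/vehicle ratios by unpaired t-test, come from global-median-normalised Spectronaut label-free quantities. Proteins with ≥2 unique peptides were used.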

USP36 = molecular target: T1, USP36 (UniProt Q9P275)
T1 sequence (whole entry): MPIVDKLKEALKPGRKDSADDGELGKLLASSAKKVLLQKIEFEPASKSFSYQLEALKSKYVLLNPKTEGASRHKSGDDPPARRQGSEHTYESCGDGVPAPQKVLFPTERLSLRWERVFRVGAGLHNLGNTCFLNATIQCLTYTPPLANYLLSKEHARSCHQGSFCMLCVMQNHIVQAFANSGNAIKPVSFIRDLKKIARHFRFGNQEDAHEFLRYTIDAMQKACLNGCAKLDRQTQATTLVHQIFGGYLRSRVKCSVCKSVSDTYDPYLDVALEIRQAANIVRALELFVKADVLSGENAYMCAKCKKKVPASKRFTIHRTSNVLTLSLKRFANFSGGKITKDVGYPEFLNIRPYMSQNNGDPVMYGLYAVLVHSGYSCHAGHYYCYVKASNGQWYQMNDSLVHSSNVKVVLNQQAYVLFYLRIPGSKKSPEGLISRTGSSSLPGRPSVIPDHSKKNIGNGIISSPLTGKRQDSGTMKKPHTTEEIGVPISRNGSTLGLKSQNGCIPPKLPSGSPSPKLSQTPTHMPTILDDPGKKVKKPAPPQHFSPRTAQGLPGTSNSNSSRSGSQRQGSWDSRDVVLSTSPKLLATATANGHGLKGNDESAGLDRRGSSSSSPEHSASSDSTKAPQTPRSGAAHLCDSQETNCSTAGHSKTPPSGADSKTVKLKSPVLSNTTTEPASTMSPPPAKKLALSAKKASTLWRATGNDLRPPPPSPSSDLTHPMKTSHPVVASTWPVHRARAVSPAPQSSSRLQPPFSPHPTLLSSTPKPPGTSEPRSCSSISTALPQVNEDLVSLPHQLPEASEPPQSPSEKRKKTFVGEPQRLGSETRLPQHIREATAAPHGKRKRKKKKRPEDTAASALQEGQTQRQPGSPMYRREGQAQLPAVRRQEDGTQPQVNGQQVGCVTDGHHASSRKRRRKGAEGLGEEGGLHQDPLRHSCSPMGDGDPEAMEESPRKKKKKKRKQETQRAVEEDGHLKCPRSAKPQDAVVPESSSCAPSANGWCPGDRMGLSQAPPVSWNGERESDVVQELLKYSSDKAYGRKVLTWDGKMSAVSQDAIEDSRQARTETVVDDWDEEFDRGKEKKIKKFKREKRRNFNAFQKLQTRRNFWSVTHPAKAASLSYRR
Procedure, shortened: as §1

USP38 = molecular target: T2, USP38 (UniProt Q8NB14)
T2 sequence (whole entry): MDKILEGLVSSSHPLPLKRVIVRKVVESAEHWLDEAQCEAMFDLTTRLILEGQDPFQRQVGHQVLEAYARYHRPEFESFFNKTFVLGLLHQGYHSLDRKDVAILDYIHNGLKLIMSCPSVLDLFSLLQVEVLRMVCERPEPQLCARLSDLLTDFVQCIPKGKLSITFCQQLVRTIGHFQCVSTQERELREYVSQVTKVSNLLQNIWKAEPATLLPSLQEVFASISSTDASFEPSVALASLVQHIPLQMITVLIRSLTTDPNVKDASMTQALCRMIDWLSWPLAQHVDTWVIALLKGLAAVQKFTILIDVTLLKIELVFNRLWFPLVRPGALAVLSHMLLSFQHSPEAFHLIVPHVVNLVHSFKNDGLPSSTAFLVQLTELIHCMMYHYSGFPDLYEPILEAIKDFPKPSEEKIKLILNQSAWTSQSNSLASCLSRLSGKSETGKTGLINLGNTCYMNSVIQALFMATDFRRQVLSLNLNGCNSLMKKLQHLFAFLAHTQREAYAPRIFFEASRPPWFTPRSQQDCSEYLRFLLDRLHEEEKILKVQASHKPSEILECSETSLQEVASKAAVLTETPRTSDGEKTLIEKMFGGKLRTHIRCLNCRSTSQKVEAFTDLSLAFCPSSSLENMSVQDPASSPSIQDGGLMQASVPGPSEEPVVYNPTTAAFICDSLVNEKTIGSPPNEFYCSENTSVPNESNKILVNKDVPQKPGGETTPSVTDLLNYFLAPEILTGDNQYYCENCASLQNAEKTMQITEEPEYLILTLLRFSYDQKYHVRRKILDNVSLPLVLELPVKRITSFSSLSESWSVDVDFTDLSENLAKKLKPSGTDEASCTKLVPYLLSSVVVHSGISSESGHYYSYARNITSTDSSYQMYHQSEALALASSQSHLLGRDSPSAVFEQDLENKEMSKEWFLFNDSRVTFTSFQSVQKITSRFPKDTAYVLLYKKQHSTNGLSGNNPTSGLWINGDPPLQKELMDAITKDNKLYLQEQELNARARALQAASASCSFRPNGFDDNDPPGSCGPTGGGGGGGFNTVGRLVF
Procedure, shortened: as §1

USP39 = molecular target: T3, USP39 (UniProt Q53GS9)
T3 sequence (whole entry): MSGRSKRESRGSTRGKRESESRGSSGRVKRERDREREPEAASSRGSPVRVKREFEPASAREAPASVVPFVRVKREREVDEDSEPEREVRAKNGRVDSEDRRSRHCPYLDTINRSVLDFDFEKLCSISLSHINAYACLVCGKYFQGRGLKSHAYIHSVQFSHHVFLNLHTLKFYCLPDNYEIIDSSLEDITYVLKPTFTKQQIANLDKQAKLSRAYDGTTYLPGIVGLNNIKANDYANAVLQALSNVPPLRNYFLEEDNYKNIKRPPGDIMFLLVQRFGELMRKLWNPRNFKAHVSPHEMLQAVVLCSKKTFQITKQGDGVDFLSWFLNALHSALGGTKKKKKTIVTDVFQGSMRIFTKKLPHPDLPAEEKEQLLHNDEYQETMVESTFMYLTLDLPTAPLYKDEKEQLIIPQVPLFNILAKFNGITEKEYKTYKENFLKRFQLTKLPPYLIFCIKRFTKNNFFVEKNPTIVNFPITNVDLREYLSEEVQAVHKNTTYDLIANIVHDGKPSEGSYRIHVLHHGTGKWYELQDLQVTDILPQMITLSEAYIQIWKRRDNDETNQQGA
Procedure, shortened: as §1

USP4 = molecular target: T4, USP4 (UniProt Q13107)
T4 sequence (whole entry): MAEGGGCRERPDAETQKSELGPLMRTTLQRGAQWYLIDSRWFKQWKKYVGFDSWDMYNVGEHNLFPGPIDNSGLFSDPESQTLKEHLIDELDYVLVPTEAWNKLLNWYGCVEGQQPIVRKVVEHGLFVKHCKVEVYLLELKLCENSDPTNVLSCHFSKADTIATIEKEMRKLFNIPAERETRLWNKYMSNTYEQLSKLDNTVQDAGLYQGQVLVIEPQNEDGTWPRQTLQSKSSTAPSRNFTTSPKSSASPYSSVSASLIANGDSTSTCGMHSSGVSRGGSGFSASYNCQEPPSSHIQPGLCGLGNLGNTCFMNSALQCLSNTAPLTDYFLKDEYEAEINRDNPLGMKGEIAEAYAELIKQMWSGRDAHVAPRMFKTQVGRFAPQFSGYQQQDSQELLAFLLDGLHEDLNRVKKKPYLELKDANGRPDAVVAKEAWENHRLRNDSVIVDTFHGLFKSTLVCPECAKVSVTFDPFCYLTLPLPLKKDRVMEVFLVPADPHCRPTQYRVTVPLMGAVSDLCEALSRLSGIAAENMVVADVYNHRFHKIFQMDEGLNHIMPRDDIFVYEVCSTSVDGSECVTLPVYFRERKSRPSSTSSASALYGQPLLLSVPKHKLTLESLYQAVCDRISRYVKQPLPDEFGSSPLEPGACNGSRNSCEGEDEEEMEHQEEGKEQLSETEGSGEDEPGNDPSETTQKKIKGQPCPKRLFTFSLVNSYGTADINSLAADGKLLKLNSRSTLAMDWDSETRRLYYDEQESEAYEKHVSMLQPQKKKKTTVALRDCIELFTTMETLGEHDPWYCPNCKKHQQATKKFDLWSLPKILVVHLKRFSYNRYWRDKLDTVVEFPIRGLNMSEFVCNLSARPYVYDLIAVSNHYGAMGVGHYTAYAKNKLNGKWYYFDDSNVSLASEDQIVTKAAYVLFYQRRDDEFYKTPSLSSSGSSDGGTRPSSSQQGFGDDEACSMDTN
Procedure, shortened: as §1

Measured: log2 ratio of Biotin-Ahx-Ub-VS probe labelling

Sequence of USP34 (Q70CQ2 whole entry, the tested form may be a part): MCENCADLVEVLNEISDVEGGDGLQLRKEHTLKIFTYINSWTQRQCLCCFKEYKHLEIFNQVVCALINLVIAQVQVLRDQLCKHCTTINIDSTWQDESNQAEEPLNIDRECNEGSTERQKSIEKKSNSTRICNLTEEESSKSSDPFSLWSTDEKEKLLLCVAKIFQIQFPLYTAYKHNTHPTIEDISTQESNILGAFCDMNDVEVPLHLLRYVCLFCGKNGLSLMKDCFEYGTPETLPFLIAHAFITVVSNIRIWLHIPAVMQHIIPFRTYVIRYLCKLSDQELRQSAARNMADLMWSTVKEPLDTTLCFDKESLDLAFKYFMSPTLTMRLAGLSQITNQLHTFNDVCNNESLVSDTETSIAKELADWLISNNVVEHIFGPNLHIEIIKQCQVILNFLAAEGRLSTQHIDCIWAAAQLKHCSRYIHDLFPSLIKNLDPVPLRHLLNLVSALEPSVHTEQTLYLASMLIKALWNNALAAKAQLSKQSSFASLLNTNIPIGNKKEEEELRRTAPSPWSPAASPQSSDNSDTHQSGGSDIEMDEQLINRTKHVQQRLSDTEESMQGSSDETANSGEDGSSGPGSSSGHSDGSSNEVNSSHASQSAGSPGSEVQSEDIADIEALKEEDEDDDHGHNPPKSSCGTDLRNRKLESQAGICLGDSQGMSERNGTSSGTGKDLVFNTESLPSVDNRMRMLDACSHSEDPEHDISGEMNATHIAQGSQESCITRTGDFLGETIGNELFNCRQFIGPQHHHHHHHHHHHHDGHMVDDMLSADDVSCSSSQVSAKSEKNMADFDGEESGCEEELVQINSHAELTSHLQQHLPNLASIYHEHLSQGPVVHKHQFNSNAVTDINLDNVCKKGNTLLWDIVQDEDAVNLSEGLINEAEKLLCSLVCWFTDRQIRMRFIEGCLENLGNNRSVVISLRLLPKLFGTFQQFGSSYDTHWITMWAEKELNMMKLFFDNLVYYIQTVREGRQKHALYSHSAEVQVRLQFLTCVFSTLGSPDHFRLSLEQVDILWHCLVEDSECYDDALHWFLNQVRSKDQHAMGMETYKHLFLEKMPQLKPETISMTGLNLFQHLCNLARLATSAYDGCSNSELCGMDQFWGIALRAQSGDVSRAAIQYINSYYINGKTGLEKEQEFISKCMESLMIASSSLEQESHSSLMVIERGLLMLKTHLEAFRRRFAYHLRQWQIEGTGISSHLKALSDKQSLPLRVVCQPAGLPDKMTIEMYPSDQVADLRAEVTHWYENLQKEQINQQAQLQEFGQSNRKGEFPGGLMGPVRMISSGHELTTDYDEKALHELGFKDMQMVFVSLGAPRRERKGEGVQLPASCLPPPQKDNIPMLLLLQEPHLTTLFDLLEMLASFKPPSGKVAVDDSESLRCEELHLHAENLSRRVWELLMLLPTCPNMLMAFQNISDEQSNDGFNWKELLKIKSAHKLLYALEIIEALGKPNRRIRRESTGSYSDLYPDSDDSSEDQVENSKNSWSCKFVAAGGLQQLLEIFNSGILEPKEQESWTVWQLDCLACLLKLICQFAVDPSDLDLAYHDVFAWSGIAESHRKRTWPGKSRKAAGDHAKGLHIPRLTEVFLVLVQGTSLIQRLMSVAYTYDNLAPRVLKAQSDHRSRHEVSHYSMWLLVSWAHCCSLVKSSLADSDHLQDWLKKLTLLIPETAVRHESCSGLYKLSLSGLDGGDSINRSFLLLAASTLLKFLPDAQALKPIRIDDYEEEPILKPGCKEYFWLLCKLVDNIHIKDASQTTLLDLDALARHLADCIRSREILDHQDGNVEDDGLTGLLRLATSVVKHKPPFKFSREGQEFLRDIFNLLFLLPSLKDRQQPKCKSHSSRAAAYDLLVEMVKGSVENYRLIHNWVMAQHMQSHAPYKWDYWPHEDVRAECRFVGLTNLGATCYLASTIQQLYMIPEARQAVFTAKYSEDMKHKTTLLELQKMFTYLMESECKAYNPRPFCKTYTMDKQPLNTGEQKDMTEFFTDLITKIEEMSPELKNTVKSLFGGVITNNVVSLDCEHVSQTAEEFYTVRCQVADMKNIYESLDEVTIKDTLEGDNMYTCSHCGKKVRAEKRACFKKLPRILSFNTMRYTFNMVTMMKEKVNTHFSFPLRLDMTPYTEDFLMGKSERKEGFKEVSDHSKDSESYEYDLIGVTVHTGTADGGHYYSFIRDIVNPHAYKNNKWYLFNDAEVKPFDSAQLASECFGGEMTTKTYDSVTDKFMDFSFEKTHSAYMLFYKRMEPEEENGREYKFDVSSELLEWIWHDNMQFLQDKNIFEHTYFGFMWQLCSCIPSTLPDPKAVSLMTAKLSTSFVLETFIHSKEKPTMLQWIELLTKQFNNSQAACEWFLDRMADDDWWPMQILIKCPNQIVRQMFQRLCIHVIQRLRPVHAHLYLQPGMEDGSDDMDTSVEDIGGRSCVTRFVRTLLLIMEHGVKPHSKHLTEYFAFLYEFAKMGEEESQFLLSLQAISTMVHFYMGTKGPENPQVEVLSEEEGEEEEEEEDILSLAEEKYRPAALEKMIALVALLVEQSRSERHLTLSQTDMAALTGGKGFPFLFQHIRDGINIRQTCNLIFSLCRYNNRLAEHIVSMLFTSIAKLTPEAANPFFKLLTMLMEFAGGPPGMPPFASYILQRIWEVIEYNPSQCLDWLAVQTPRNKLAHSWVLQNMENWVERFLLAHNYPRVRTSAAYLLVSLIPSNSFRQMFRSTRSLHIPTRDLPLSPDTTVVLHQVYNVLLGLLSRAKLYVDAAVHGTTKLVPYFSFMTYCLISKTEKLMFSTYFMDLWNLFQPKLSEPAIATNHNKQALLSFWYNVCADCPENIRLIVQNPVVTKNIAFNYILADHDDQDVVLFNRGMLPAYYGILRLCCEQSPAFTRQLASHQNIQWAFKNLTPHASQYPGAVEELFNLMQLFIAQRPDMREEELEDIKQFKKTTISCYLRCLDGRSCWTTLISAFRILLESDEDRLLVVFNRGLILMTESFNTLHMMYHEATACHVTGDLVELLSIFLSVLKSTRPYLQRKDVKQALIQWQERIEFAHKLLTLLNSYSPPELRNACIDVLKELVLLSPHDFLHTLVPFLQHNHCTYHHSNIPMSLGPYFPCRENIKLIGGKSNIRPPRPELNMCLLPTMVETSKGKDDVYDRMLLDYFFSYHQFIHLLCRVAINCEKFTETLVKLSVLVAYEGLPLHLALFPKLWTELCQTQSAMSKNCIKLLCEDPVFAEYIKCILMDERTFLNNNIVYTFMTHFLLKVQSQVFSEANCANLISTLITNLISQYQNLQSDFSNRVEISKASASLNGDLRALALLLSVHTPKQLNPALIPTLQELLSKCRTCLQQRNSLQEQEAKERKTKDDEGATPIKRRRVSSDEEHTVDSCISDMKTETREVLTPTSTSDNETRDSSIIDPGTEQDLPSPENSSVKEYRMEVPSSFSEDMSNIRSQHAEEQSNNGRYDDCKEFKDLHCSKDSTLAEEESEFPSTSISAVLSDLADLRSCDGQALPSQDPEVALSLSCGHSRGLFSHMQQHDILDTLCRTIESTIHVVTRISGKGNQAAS

O=C(CCl)N1CCOCC1C1CC1 (stereo not given)
inactive: USP34 0.0844 | USP36 -0.0397 | USP38 0.0391 | USP39 0.265 | USP4 -0.101
